A selection: hits, their analogues and other compounds. The true share with any hit is near 4.3%.
D3 antag = qHTS of D3 Dopamine Receptor Antagonist: qHTS; D(3) dopamine receptor (Homo sapiens), P35462; D3R cells, DiscoveRx beta-arrestin luminescence, antagonist mode; active compounds read low; max response, negative = inhibition, %; actives 2.5% (n = 360,000); AID 652054, 2013; in the data active = max response below about -50%; inconclusive = no clear call, values can overlap the other calls
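Cells plated overnight at 1500 cells/well, then exposed to library compounds with dopamine controls for 90 minutes at 37 degrees C. DiscoveRx reagent added for 30–60 minutes at room temperature; luminescence read, quantitative HTS format.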
GLP1R inv ag = qHTS of GLP-1 Receptor Inverse Agonists (Inhibition Mode). Glucagon-like peptide 1 receptor (Homo sapiens), P43220. HEK293 GLP-1R CRE-luciferase, luminescence, 24 h; GLP-1R form is constitutively active. Potency, µM (highest dose often 38.3 µM), most hits filed as inhibitors. actives 1.6% (n = 410,000). AID 624417, 2012; also: nearly all actives have a fitted effect of over 55% in size
Target sequence (P43220 whole entry, looked up): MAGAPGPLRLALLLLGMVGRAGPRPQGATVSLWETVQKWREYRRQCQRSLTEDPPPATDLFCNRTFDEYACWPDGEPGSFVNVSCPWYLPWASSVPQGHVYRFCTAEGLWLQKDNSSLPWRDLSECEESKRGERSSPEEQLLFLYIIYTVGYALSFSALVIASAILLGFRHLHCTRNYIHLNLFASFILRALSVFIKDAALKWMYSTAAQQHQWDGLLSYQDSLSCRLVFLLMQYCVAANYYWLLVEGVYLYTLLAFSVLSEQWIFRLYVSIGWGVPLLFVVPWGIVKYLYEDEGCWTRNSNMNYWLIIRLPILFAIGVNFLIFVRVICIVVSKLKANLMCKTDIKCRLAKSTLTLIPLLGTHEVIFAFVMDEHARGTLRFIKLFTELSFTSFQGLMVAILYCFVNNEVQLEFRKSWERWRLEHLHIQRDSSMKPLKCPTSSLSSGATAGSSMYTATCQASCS
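Cells are plated, allowed 12 hours at 37 deg C, then treated with compounds for 24 hr before luciferase detection reagent is added and luminescence is read after 12 min at room temperature. The HEK293 line carries constitutively active GLP-1R with a cAMP-responsive reporter.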
GLP1R ag = qHTS of GLP-1 Receptor Agonists; Glucagon-like peptide 1 receptor (Homo sapiens), P43220; HEK293 GLP-1R CRE-luciferase, luminescence, 4-6 h; cells express a hypersensitive GLP-1R form; Potency, µM (top dose mostly 45.6 µM), most hits filed as activators; actives 0.007% (n = 380,000)
DRD3 agonist = qHTS of D3 Dopamine Receptor Agonist: qHTS | D3R DiscoveRx beta-arrestin cells, luminescence, 90 min | max activation, % | actives 0.58% (n = 410,000) | AID 652048, 2013; in the data active = max activation above about 30%
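Agonist mode: compounds and dopamine controls were applied to plated cells for 90 min at 37 degrees C after an overnight attachment at 1500 cells/well. Luminescent read-out followed 30 - 60 minutes at room temperature with DiscoveRx detection reagent.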
Each line names hits and unclear results; the compound was inactive in the other large screens; ! = repeats disagree. Unless noted, calls follow the shape of the dose curve; as a rule, active = well fitted curve in the direction sought with a large enough effect; inconclusive = small, poorly fitted or top-dose-only effect, or another doubt; inactive = no such curve, though single readings can be large; an effect the other way counts as inactive or inconclusive.

CCN(CC(=O)NCc1ccc(Cl)cc1)C(=O)CSc1ccc(Br)cc1	GLP1R inv ag 6.3µM
c1ccc(COc2cccc(CNn3cnnc3)c2)cc1	none
CCc1ccccc1-n1nnc(-c2nsc(NC(=O)c3ccc(C)c(C)c3)n2)c1C	GLP1R inv ag 1.12µM (no result: D3 antag, GLP1R ag)
O=c1nc(-c2ccccc2)c2cc(SC(F)F)ccc2[nH]1	DRD3 agonist 35.9
CCN(CC)CCn1c(NCc2ccc(OC)cc2)nc2ccccc21	D3 antag -66.6, GLP1R inv ag inconclusive
O=C(Nc1ccc(S(=O)(=O)NC2=NCCCCC2)cc1)c1ccc(Cl)c([N+](=O)[O-])c1	none
O=C(Nc1cccc(Cl)c1)C1CCCN(S(=O)(=O)c2cnc[nH]2)C1 (configuration not stated)	none
COc1cccc(C(=O)CC(=O)C(=O)Nc2ccc(C)cc2Cl)c1	GLP1R inv ag inconclusive
O=C(NCCCN1CCc2ccccc2C1)Nc1ccc(Cl)cc1	D3 antag -91.5
Cc1ccnc(NC(=O)c2ccc(S(=O)(=O)N3CCCCCC3)cc2)c1	GLP1R inv ag 11µM
O=C(NCc1cccn1Cc1ccccc1)Nc1ccc(Br)cc1F	none (no result: D3 antag, GLP1R ag)
COc1ccc(-n2c(-c3ccc(C)cc3)cc3c2CC(C)(C)CC3=O)c(OC)c1	GLP1R inv ag inconclusive (no result: D3 antag, GLP1R ag)
COC(=O)c1[nH]c2cc(OC)ccc2c1NC(=O)CCN1CCN(c2ccccc2)CC1	D3 antag -76
COc1ccc(/C=C/C(=O)Nc2sc3c(c2C(N)=O)CCC(C)C3)cc1OC (configuration not stated)	DRD3 agonist 37 (no result: D3 antag)
CC(C)CNC(=S)N1CCC(Cc2ccccc2)CC1	GLP1R inv ag 3.16µM
CCCCNC(=O)C1(C)CCCCN1Cc1ccccc1-c1ccccc1 (configuration not stated)	D3 antag inconclusive, GLP1R inv ag 2.5µM
CCCc1cc(=O)[nH]c2nnc(SCC(=O)Nc3cccc(C)c3)n12	none (no result: D3 antag, GLP1R ag)
CCC1CCCCN1S(=O)(=O)c1ccc(C(=O)Nc2nnc(-c3cccs3)o2)cc1 (configuration not stated)	D3 antag -75, GLP1R inv ag inconclusive
CCOC(=O)CSC1=NC(=O)/C(=C\c2ccc(Cl)cc2)S1	D3 antag -78
Cc1cc(C)c2sc(N(CCCN(C)C)C(=O)c3ccc(Br)s3)nc2c1	GLP1R inv ag inconclusive
CCOc1ccc(C2=NC(c3ccncc3)=Nc3ccc(C)cc3N2)cc1OCC	none (no result: D3 antag, GLP1R ag)
O=C(Nc1ccccc1Oc1cccnc1)C1CCCN(Cc2ccccc2O)C1 (configuration not stated)	GLP1R inv ag inconclusive
O=C(Nc1cc(C(F)(F)F)ccc1Cl)c1ccc(NC(=O)C(F)(F)F)cc1	GLP1R inv ag inconclusive
CCCCCCCCCCCCOCCOCCOCCOCCOCCOCCOCCOCCOCCO	none (no result: D3 antag, GLP1R inv ag)
C[C@@H](c1ccccc1)N1C[C@H](COCc2ccccc2)Oc2cc(N3CC[C@H](O)C3)ccc2S1(=O)=O	GLP1R inv ag 10µM
COc1ccc(OC)c(CNC(=O)c2cc3c(=O)oc4ccc(C)cc4c3s2)c1	none (no result: D3 antag)
CC(C)(C)NS(=O)(=O)c1ccc(CCC(=O)Nc2cc(Cl)ccc2Oc2ccccc2)cc1	GLP1R inv ag inconclusive
CC(C)(C)C(=O)/C(=C/c1ccncc1)n1cncn1	D3 antag -55.8, GLP1R inv ag inconclusive
Cc1ccc(NC(=O)/C=C/c2ccc(S(=O)(=O)N3CCOCC3)cc2)cc1S(=O)(=O)N(C)C	D3 antag -110.7, GLP1R inv ag inconclusive
CN(Cc1cccc(F)c1)C(=O)c1cccc(S(=O)(=O)N2CCN(Cc3ccccc3)CC2)c1	GLP1R inv ag inconclusive
CSc1ccc(N2CCN(CCCNC(=O)Nc3ccccc3F)CC2)cc1	D3 antag inconclusive, DRD3 agonist 30.8
COc1ccc(-c2cc3c(=O)n(CC(=O)NCCCN4CCN(Cc5ccccc5)CC4)ncn3n2)cc1	D3 antag -66.9, GLP1R inv ag inconclusive
C=CCn1c(-c2ccc(Cl)cc2)c[nH]c1=S	D3 antag -109, GLP1R inv ag inconclusive
CCOc1ccc(/C=C/C(=O)N(CC)CC(=O)Nc2ccc3c(c2)OCCO3)cc1OCC	D3 antag -56.6
COc1cc(/C=N/NC(=O)c2cnn3c(C)cc(-c4ccccc4)nc23)ccc1O	DRD3 agonist 47
CN1Cc2c(N3CCOCC3)nc3sc(C(=O)c4ccc(Br)cc4)c(N)c3c2CC1(C)C	D3 antag -50.3, GLP1R inv ag inconclusive
COC(=O)c1cn(NC(=O)c2cc([N+](=O)[O-])ccc2F)c(=O)c2ccccc12	GLP1R inv ag 1.6µM
CC1CN(C(=O)CCC(=O)NCc2ccccc2)c2cc(Cl)ccc2O1 (configuration not stated)	GLP1R inv ag 10µM
COc1cc(/C=C(\C#N)c2nc3ccc(C)cc3[nH]2)cc([N+](=O)[O-])c1O	D3 antag inconclusive

Assay outcomes: PubChem BioAssay, National Center for Advancing Translational Sciences (NCATS)
